In PubChem BioAssay (NCATS):
Inconclusive results are not listed. The source made the active and inactive calls. The call rests on the fitted dose curve; in most records, active means well fitted cell-killing curve with a large enough effect; inconclusive means small, poorly fitted or top-dose-only effect, or effect the other way; inactive means flat fitted curve, though single readings scatter.

How the values were obtained:
Assay in all cases: Primary qHTS to identify gynecologic anti-cancer compounds using libraries of approved drugs and bioactive compounds (AID 1345084); further: nearly all actives have a fitted effect of over 55% in size
C33A = conditions: Gynecologic cancer cell panel viability, ATPlite luminescence, 48 h; series mostly up to 57.5 µM
How it was run: (§1)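 Cell viability after 48 h drug treatment, ATPlite luminescence readout; five doses.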

CAOV3 = conditions: Gynecologic cancer cell panel viability, ATPlite luminescence, 48 h; series mostly up to 57.5 µM
How it was run: as §1

CASKI = conditions: Gynecologic cancer cell panel viability, ATPlite luminescence, 48 h; series mostly up to 57.5 µM
How it was run: as §1

Es-2 = conditions: Gynecologic cancer cell panel viability, ATPlite luminescence, 48 h; series mostly up to 57.5 µM
How it was run: as §1

HeLa = conditions: Gynecologic cancer cell panel viability, ATPlite luminescence, 48 h; series mostly up to 57.5 µM
How it was run: as §1

Hek293T = conditions: Gynecologic cancer cell panel viability, ATPlite luminescence, 48 h, control line for the selectivity index; series mostly up to 57.5 µM
How it was run: as §1

JEG-3 = conditions: Gynecologic cancer cell panel viability, ATPlite luminescence, 48 h; series mostly up to 57.5 µM
How it was run: as §1

OV90 = conditions: Gynecologic cancer cell panel viability, ATPlite luminescence, 48 h; series mostly up to 57.5 µM
How it was run: as §1

PA-1 = conditions: Gynecologic cancer cell panel viability, ATPlite luminescence, 48 h; series mostly up to 57.5 µM
How it was run: as §1

SKOV3 = conditions: Gynecologic cancer cell panel viability, ATPlite luminescence, 48 h; series mostly up to 57.5 µM
How it was run: as §1

Tov-21-G = conditions: Gynecologic cancer cell panel viability, ATPlite luminescence, 48 h; series mostly up to 57.5 µM
How it was run: as §1

Tov112D = conditions: Gynecologic cancer cell panel viability, ATPlite luminescence, 48 h; series mostly up to 57.5 µM
How it was run: as §1

Measured: Potency

O=C(O[C@H]1[C@@H]2C[C@@H]3OC[C@](O)([C@@H]1Cl)[C@H]2C(O[C@@H]1O[C@H](CO)[C@@H](O)[C@H](O)[C@H]1O)O3)c1ccc(O)c(O)c1 (stereo partly specified)
inactive: C33A | CAOV3 | CASKI | Es-2 | HeLa | Hek293T | JEG-3 | OV90 | PA-1 | SKOV3 | Tov-21-G | Tov112D

CCOc1ccc(S(=O)(=O)n2c(C)nc3ccccc32)cc1
inactive: C33A | CAOV3 | CASKI | Es-2 | HeLa | Hek293T | JEG-3 | OV90 | PA-1 | SKOV3 | Tov-21-G | Tov112D

CC(=O)OC/C=C(\C)C(CC1C(C)=C(OC(C)=O)C(=O)C2C(C)(C)C(O)CCC12C)OC(C)=O (stereo unspecified)
inactive: C33A | CAOV3 | CASKI | Es-2 | HeLa | Hek293T | JEG-3 | OV90 | PA-1 | SKOV3 | Tov-21-G | Tov112D

Fc1ccc2nc(CCC#Cc3ccccn3)cn2c1
inactive: C33A | CAOV3 | CASKI | Es-2 | HeLa | Hek293T | JEG-3 | OV90 | PA-1 | SKOV3 | Tov-21-G | Tov112D

CC1=C(C)C(=O)OC(C(C)C2CCC3C4CC=C5CC(OC6OC(COC7OC(CO)C(O)C(O)C7O)C(O)C(O)C6O)CC(O)C5(C)C4CCC23C)C1 (stereo unspecified)
inactive: C33A | CAOV3 | CASKI | Es-2 | HeLa | Hek293T | JEG-3 | OV90 | PA-1 | SKOV3 | Tov-21-G | Tov112D

COc1ccc(C(O)C(C)OC2OC(CO)C(O)C(O)C2O)cc1 (stereo unspecified)
inactive: C33A | CAOV3 | CASKI | Es-2 | HeLa | Hek293T | JEG-3 | OV90 | PA-1 | SKOV3 | Tov-21-G | Tov112D

O=C(Nc1ccn[nH]1)c1c(F)cccc1F
inactive: C33A | CAOV3 | CASKI | Es-2 | HeLa | Hek293T | JEG-3 | OV90 | PA-1 | SKOV3 | Tov-21-G | Tov112D

COc1ccc(C2(O)CCC(N3CC[C@@H](NC(=O)CNC(=O)c4cccc(C(F)(F)F)c4)C3)CC2)cn1 (stereo partly specified)
inactive: C33A | CAOV3 | CASKI | Es-2 | HeLa | Hek293T | JEG-3 | OV90 | PA-1 | SKOV3 | Tov-21-G | Tov112D

C=C1C[C@]23C[C@H]1CC[C@H]2[C@@]1(C)CCC[C@@]2(C)C(=O)O[C@@H]([C@@H]3O)[C@@H]12
inactive: C33A | CAOV3 | CASKI | Es-2 | HeLa | Hek293T | JEG-3 | OV90 | PA-1 | SKOV3 | Tov-21-G | Tov112D

COC(=O)C1=CO[C@@H](O[C@@H]2O[C@H](CO)[C@@H](O)[C@H](O)[C@H]2O)[C@@H]2[C@@](C)(O)[C@@H](OC(=O)/C=C/c3ccc(O)cc3)C[C@]12O
inactive: C33A | CAOV3 | CASKI | Es-2 | HeLa | Hek293T | JEG-3 | OV90 | PA-1 | SKOV3 | Tov-21-G | Tov112D

O=C(NCc1cccc(O)c1)c1cc2cc(F)ccc2[nH]1
inactive: C33A | CAOV3 | CASKI | Es-2 | HeLa | Hek293T | JEG-3 | OV90 | PA-1 | SKOV3 | Tov-21-G | Tov112D

N#C[C@@H]1C[C@H](F)CN1C(=O)CNC1[C@H]2CN(C(=O)c3ccc(F)cc3)C[C@@H]12 (stereo partly specified)
inactive: C33A | CAOV3 | CASKI | Es-2 | HeLa | Hek293T | JEG-3 | OV90 | PA-1 | SKOV3 | Tov-21-G | Tov112D

COc1c(C)c(OCC(O)C(C)(C)O)cc2c1COC2=O (stereo unspecified)
inactive: C33A | CAOV3 | CASKI | Es-2 | HeLa | Hek293T | JEG-3 | OV90 | PA-1 | SKOV3 | Tov-21-G | Tov112D
